Calls of active or inactive are those of the source. How the source made its calls: active means hit-call score of the fitted dose curve at least 0.9, where 1 is the maximum; inactive means score below 0.9.

The assay can be described thus: ATG_M_32_CIS: Attagene CIS-FACTORIAL HepG2 Assay for M32 Transcription Factor (Internal Marker) (AID 2282949).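 Further: background control marker of the multiplexed CIS panel rather than a real target.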 The following applies: HepG2 Attagene cis-factorial M32 reporter, mRNA; actives raise or lower the signal. The protocol: ATG_CIS is a cell-based, multiplexed-readout assay that uses HepG2, a human liver cell line, with measurements taken at 24 hours after chemical dosing in a 24-well plate.ATG_M_32_CIS is one of 52 assay component(s) measured or calculated from the ATG_CIS assay. It is designed to make measurements of mRNA induction, a form of inducible reporter, as detected with fluorescence intensity signals by Reverse transcription polymerase chain reaction (RT-PCR) and Capillary electrophoresis technology.Data from the assay component ATG_M_32_CIS was analyzed into 1 assay endpoint. This assay endpoint, ATG_M_32_CIS, was analyzed with bidirectional fitting relative to DMSO as the negative control and baseline of activity. Using a type of inducible reporter, measures of mRNA for gain or loss-of-signal activity can be used to understand the background control at the transcription factor-level as they relate to the gene . Furthermore, this assay endpoint can be referred to as a secondary readout, because this assay has produced multiple assay endpoints where this one serves a background control function. To generalize the intended target to other relatable targets, this assay endpoint is annotated to the background measurement intended target family, where the subfamily is internal marker.
Human liver HepG2 cells are transiently transfected with multiple reporter transcription units (MRTUs) in 6-well plates using FuGene 6 reagent (Roche; 3 ml FuGene/1 mg DNA). The MRTU constructs are regulated by a cis-regulating element (promoter). […] A major difference between the CIS and TRANS system is that in CIS activities of endogenous TFs are measured, whereas the TRANS assay evaluates changes in activities of exogenous, chimeric NR-Gal4 proteins. […] At the end of 24 hour incubation, total RNA was isolated using TriZol reagent (Invitrogen). The isolated RNA is then reverse-transcribed using oligo(dT) primer and Mo-MLV reverse transcriptase (Invitrogen) with DNAse I (Ambion) treatment for 30 min. The one-tenth of the produced cDNA was amplified by PCR using Taq DNA polymerase (Invitrogen) and two reporter sequence-specific primers. The PCR products were fluorescently labeled by primer extension with 6-arboxyfluorescein (6-FAM) 5'-labeled reporter sequence-specific primer (2 min at 95 C, 20 s at 68 C and 10 min at 72 C) and these products were digested with 5U of HpaI (New England Biolabs) for 2h at 37 C. The fragments were purified using Qiaquick PCR columns (Qiagen), analyzed on an ABI 3130xL genetic analyzer (Applied Biosystems) with peak positions identified by using a set of X-rhodamine (ROX)-labeled MapMarker1000 molecular weight standards (BioVentures). The raw capillary electrophoresis data was processed using Attagraph software (Attagene).
Consider `C=C(CC(=O)O)C(=O)O`, for which the compound was classed as inactive.

Consider `Cc1occc(=O)c1OC(=O)C(C)C`, for which the compound was called inactive.

In the case of `COCCc1ccc(OCC(O)CNC(C)C)cc1` (stereo not given), the compound was classed as inactive.

Consider `COS(=O)(=O)O`, for which the result was inactive.

In the case of `c1ccc2[nH]cnc2c1`, the compound was classed as inactive.

Regarding `Cc1c(C2(c3cc(Br)c(O)c(Br)c3C)OS(=O)(=O)c3ccccc32)cc(Br)c(O)c1Br`, the call was inactive.

Take `CCCCCCCCSCCO`: the call was inactive.

As to `O=[N+]([O-])c1cccc(Cl)c1`, the call was inactive.

For `Cc1c(Cl)cccc1[N+](=O)[O-]`, the call was inactive.

Turning to `CCOC(=O)C(C#N)=C(c1ccccc1)c1ccccc1`, the compound was called inactive.

Take `Cc1cccc(Nc2ccccc2)c1`: the compound was classed as inactive.

Turning to `[Cl][Au]([Cl])[Cl]`, the call was inactive.

With `OC[C@H]1O[C@@H]2O[C@H]3[C@H](O)[C@@H](O)[C@@H](O[C@H]4[C@H](O)[C@@H](O)[C@@H](O[C@H]5[C@H](O)[C@@H](O)[C@@H](O[C@H]6[C@H](O)[C@@H](O)[C@@H](O[C@H]7[C@H](O)[C@@H](O)[C@@H](O[C@H]8[C@H](O)[C@@H](O)[C@@H](O[C@H]9[C@H](O)[C@@H](O)[C@@H](O[C@H]1[C@H](O)[C@H]2O)O[C@@H]9CO)O[C@@H]8CO)O[C@@H]7CO)O[C@@H]6CO)O[C@@H]5CO)O[C@@H]4CO)O[C@@H]3CO`, the compound was classed as inactive.

Turning to `COc1ccc(N)c([N+](=O)[O-])c1`, the compound was classed as inactive.

For the compound `CCCCSCCCC`, the compound was called inactive.

On to `C=C(C#N)C(=O)OCC`, for which the call was inactive.

In the case of `CC(C)CC(C)CC(O)CC(C)C` (stereo not given), the call was inactive.

In the case of `CCN(CCN)c1cccc(C)c1`, the result was inactive.

Take `CCCCCCCCCCCC(=O)OC[C@@H](O)[C@H]1OC[C@H](O)[C@H]1O`: the compound was called inactive.

Consider `CN(C)c1ccncc1`, for which the compound was called inactive.

On to `FC(F)(F)COCC(F)(F)F`, for which the compound was classed as inactive.

With `CC(=O)c1ccccn1`, the call was inactive.

For the compound `Cc1cc(CCC(=O)OCCOCCOCCOC(=O)CCc2cc(C)c(O)c(C(C)(C)C)c2)cc(C(C)(C)C)c1O`, the call was inactive.

Consider `Cc1ccc2c(c1)C(=O)OC2=O`, for which the call was inactive.

On to `CCc1cc(Cc2cc(CC)cc(C(C)(C)C)c2O)c(O)c(C(C)(C)C)c1`, for which the compound was called inactive.

As to `O=C(Nc1ccc([N+](=O)[O-])cc1)Nc1ccc([N+](=O)[O-])cc1` (tested in a mixture with another compound), the compound was classed as inactive.

As to `NC(=S)NNC(N)=S`, the outcome was inactive.

For `OCc1cccc(Oc2ccccc2)c1`, the outcome was inactive.

For the compound `COc1ccc(COC(C)=O)cc1`, the compound was classed as inactive.

Regarding `c1ccc(CN(Cc2ccccc2)Cc2ccccc2)cc1`, the call was inactive.

On to `C=C(C)CNCC`, for which the call was inactive.

In the case of `O=[N+]([O-])c1ccc(O)cc1C(F)(F)F`, the result was inactive.

As to `C1CCCCC1`, the result was inactive.

For the compound `Nc1ccn([C@H]2CS[C@@H](CO)O2)c(=O)n1`, the compound was called inactive.

Regarding `CCC(=O)OCCOc1ccccc1`, the compound was called inactive.

On to `O=C(O)COCC(=O)O`, for which the call was inactive.

For the compound `CC(C=O)Cc1ccc(C(C)(C)C)cc1` (stereo not given), the outcome was inactive.

Turning to `OCCCCC(O)CO` (stereo not given), the compound was called inactive.

As for `CCOC(=O)CN`, the compound was classed as inactive.

With `CCCCCC(C)=O`, the result was inactive.

Values taken from PubChem BioAssay (EPA / NIEHS).
